Laboratory results reported in PubChem BioAssay.
Calls of active or inactive are those of the source. No stated cut-off is given here; in the data, active means inhibition above about 31%; inactive means the rest.

Experiment: reversal of MRP1-mediated doxorubicin resistance, pilot screen, H69AR cells, doxorubicin co-treatment (AID 601)
Conditions: H69AR cells, CellTiter-Glo, 72 h; compound alone cytotoxicity; at 10 µM

Structure (SMILES) | viability [%]
CCOC(=O)c1ccc(NS(=O)(=O)c2ccc3c(c2)oc(=O)n3C)cc1 | 113
O=C(Nc1ccc2c(c1)OCCO2)NC1CCCCC1 | 85.9
O=C(CSc1nnnn1-c1ccccc1Cl)Nc1ccc2c(c1)OCCO2 | 77.2
COc1ccc(-c2nc(CSCC(=O)NCc3ccc4c(c3)OCO4)c(C)o2)cc1OC | 84.9
Cc1cnc(NC(=O)CSc2nnc(COc3c(C)cccc3C)o2)s1 | 87.1
Cc1cccc(C2CC(c3ccccc3)Nc3nc(N)nn32)c1 (stereo not given) | 108
CCc1ccccc1N1CC23C=CC(O2)C(C(=O)O)C3C1=O (stereo not given) | 86.7
CCOC(=O)C1CCN(Cc2ccc(F)c(Br)c2)CC1 | 85.5
CCOc1ccccc1N1Cc2cc(C)c(C)cc2C1 | 88.1
CCN1CCN(C(CNC(=O)c2ccc3c(c2)OCO3)c2cccnc2)CC1 (stereo not given) | 99.6
O=C(NCCSc1c[nH]c2ccccc12)c1ccco1 | 65.1
COCCNC(=O)CN(C)S(=O)(=O)c1ccc(Br)cc1 | 104
COc1cc(C(=O)Nc2cccc(-c3nncn3C)c2)cc(OC)c1OC | 89
CN1CCN(Cc2nc3c(c(=O)n(C)c(=O)n3C)n2Cc2ccccc2Cl)CC1 | 86.9
O=C(OCCN=C1NS(=O)(=O)c2ccccc21)C1CC(=O)N(c2ccc(Cl)cc2)C1 (stereo not given) | 93.2
COc1cccc2cc(C(=O)OC3CCN(C)CC3)c(=O)oc12 | 105
Cc1cccc(N2C(=O)CC(N3CCN(c4cccc(C(F)(F)F)c4)CC3)C2=O)c1 (stereo not given) | 96.9
O=c1c2ccccc2nc2n1CCN2 | 109
CCOC(=O)C1=C(C)Nc2nnnn2C1c1ccc(OC)c(Br)c1 (stereo not given) | 93.3
COc1ccc(-n2c(Cc3cccn3C)nnc2SCC(N)=O)cc1 | 97.5

Structure (SMILES) | viability [%]
COc1ccccc1NC(=O)CSc1nnc(Cc2cccn2C)n1-c1ccc(F)cc1 | 71.8
CC(=O)Nc1cccc(Oc2nc(C)cc(C)c2C#N)c1 | 87.3
COc1ccc(CNC(=O)c2ccc(CN3CCOCC3)cc2)cc1 | 92.1
Cc1cc(OCC(=O)NCCO)cc(C)c1Cl | 96.4
COc1ccc(C)cc1S(=O)(=O)N1CCN(S(=O)(=O)c2cc(C)ccc2OC)CC1 | 95
CCCCC(NS(=O)(=O)c1ccc(OC)cc1)C(=O)O (stereo not given) | 98.4
CCOc1ccc(Cn2nnc(C(=O)Nc3ccc(OC)cc3OC)c2N)cc1 | 102
Cc1cc(C)c(NC(=O)CSc2nc3c(c(=O)n2C)SC(C)C3)c(C)c1 (stereo not given) | 90
COc1ccccc1N1C(=O)CCC1(C#N)c1ccccc1 (stereo not given) | 117
CCOc1ccc(N(CC(=O)NC2CCCC(C)C2C)S(=O)(=O)c2c(C)noc2C)cc1 (stereo not given) | 73.1
CCN1C(=O)c2ccccc2S(=O)(=O)c2ccc(C(=O)NCc3cccnc3)cc21 | 91.5
Cc1ccc(C(=O)CC2(O)C(=O)N(C)c3ccc(Br)cc32)c(C)c1 (stereo not given) | 75
CCN1CCN(C(=O)c2cn(CC)c3ccc(S(=O)(=O)N(C)C)cc3c2=O)CC1 | 107
COc1ccc(OC)c(NC(=O)CSc2nnc(Cc3cccn3C)n2-c2ccc(F)cc2)c1 | 85.6
CCOc1ccc(-c2nnc(SCC(=O)N3CCN(c4ccccc4)CC3)o2)cc1 | 86.5
COCCCN(C)C1CCN(C(=O)Nc2ccc(F)cc2)CC1 | 89
COc1cccc(C2CC(=O)Nc3c2c(=O)n(C)c(=O)n3C)c1OC (stereo not given) | 102
CCCC(=O)C1=C(N(C)c2ccccc2)CC(C)(C)C(C(=O)OC)C1=O (stereo not given) | 94.4
CC(=O)N1c2c(cc(Br)cc2S(=O)(=O)NCC2COc3ccccc3O2)CC1C (stereo not given) | 81.7
CCCCNC(=O)Cn1c(=O)n(C)c2ccccc21 | 88.5

Experiment: 384-well plate pilot, post-Golgi transport modulator project, inhibition of yeast transport mutant growth (AID 636)
Conditions: absorbance 615 nm, about 18 h, stronger effect = higher value

Structure (SMILES) | inhibition
CCOC(=O)c1ccc(NS(=O)(=O)c2ccc3c(c2)oc(=O)n3C)cc1 | -0.77% (inactive)
O=C(Nc1ccc2c(c1)OCCO2)NC1CCCCC1 | -4.27% (inactive)
O=C(CSc1nnnn1-c1ccccc1Cl)Nc1ccc2c(c1)OCCO2 | -0.4% (inactive)
COc1ccc(-c2nc(CSCC(=O)NCc3ccc4c(c3)OCO4)c(C)o2)cc1OC | -4% (inactive)
Cc1cnc(NC(=O)CSc2nnc(COc3c(C)cccc3C)o2)s1 | -5.33% (inactive)
Cc1cccc(C2CC(c3ccccc3)Nc3nc(N)nn32)c1 (stereo not given) | -4.13% (inactive)
CCc1ccccc1N1CC23C=CC(O2)C(C(=O)O)C3C1=O (stereo not given) | -7.2% (inactive)
CCOC(=O)C1CCN(Cc2ccc(F)c(Br)c2)CC1 | -1.17% (inactive)
CCOc1ccccc1N1Cc2cc(C)c(C)cc2C1 | -6.27% (inactive)
CCN1CCN(C(CNC(=O)c2ccc3c(c2)OCO3)c2cccnc2)CC1 (stereo not given) | -2% (inactive)
O=C(NCCSc1c[nH]c2ccccc12)c1ccco1 | -4.8% (inactive)
COCCNC(=O)CN(C)S(=O)(=O)c1ccc(Br)cc1 | -6.27% (inactive)
COc1cc(C(=O)Nc2cccc(-c3nncn3C)c2)cc(OC)c1OC | -2.31% (inactive)
CN1CCN(Cc2nc3c(c(=O)n(C)c(=O)n3C)n2Cc2ccccc2Cl)CC1 | -5.07% (inactive)
O=C(OCCN=C1NS(=O)(=O)c2ccccc21)C1CC(=O)N(c2ccc(Cl)cc2)C1 (stereo not given) | -3.25% (inactive)
COc1cccc2cc(C(=O)OC3CCN(C)CC3)c(=O)oc12 | -3.08% (inactive)
Cc1cccc(N2C(=O)CC(N3CCN(c4cccc(C(F)(F)F)c4)CC3)C2=O)c1 (stereo not given) | -2.86% (inactive)
O=c1c2ccccc2nc2n1CCN2 | -0.93% (inactive)
CCOC(=O)C1=C(C)Nc2nnnn2C1c1ccc(OC)c(Br)c1 (stereo not given) | 5.07% (inactive)
COc1ccc(-n2c(Cc3cccn3C)nnc2SCC(N)=O)cc1 | 0.64% (inactive)

Structure (SMILES) | inhibition
COc1ccccc1NC(=O)CSc1nnc(Cc2cccn2C)n1-c1ccc(F)cc1 | -4.8% (inactive)
CC(=O)Nc1cccc(Oc2nc(C)cc(C)c2C#N)c1 | -2% (inactive)
COc1ccc(CNC(=O)c2ccc(CN3CCOCC3)cc2)cc1 | -4% (inactive)
Cc1cc(OCC(=O)NCCO)cc(C)c1Cl | 1.56% (inactive)
COc1ccc(C)cc1S(=O)(=O)N1CCN(S(=O)(=O)c2cc(C)ccc2OC)CC1 | -5.47% (inactive)
CCCCC(NS(=O)(=O)c1ccc(OC)cc1)C(=O)O (stereo not given) | -0.39% (inactive)
CCOc1ccc(Cn2nnc(C(=O)Nc3ccc(OC)cc3OC)c2N)cc1 | -1.07% (inactive)
Cc1cc(C)c(NC(=O)CSc2nc3c(c(=O)n2C)SC(C)C3)c(C)c1 (stereo not given) | -2.67% (inactive)
COc1ccccc1N1C(=O)CCC1(C#N)c1ccccc1 (stereo not given) | 0.68% (inactive)
CCOc1ccc(N(CC(=O)NC2CCCC(C)C2C)S(=O)(=O)c2c(C)noc2C)cc1 (stereo not given) | 1.41% (inactive)
CCN1C(=O)c2ccccc2S(=O)(=O)c2ccc(C(=O)NCc3cccnc3)cc21 | 0.93% (inactive)
Cc1ccc(C(=O)CC2(O)C(=O)N(C)c3ccc(Br)cc32)c(C)c1 (stereo not given) | -4.13% (inactive)
CCN1CCN(C(=O)c2cn(CC)c3ccc(S(=O)(=O)N(C)C)cc3c2=O)CC1 | 0% (inactive)
COc1ccc(OC)c(NC(=O)CSc2nnc(Cc3cccn3C)n2-c2ccc(F)cc2)c1 | 3.59% (inactive)
CCOc1ccc(-c2nnc(SCC(=O)N3CCN(c4ccccc4)CC3)o2)cc1 | -3.73% (inactive)
COCCCN(C)C1CCN(C(=O)Nc2ccc(F)cc2)CC1 | -3.47% (inactive)
COc1cccc(C2CC(=O)Nc3c2c(=O)n(C)c(=O)n3C)c1OC (stereo not given) | 1.33% (inactive)
CCCC(=O)C1=C(N(C)c2ccccc2)CC(C)(C)C(C(=O)OC)C1=O (stereo not given) | -2.47% (inactive)
CC(=O)N1c2c(cc(Br)cc2S(=O)(=O)NCC2COc3ccccc3O2)CC1C (stereo not given) | -5.34% (inactive)
CCCCNC(=O)Cn1c(=O)n(C)c2ccccc21 | -5.07% (inactive)
